# Assay results: PubChem BioAssay
# How the values were obtained:
# [1] = test system: Human papillomavirus type 1a protein E7 (residues 44-93); experiment: small molecules binding HPV E7 44-93 – biochemical, small-molecule microarray, residues 44-93, 635 nm fluorescence, primary screen (AID 1108); conditions: fluorescence 635 nm, higher = more signal;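 further: E7 fragment applied at 1 µg/mL in TBST for 1 h at 4 C; score combines spot fluorescence with its signal to noise ratio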
# [2] = hepatitis C replication reporter changes, two-sided – Huh7 cells, luciferase reporter, HCV replication inhibitor project, primary screen (AID 1109); conditions: Huh7 HCV replicon luciferase reporter, 48 h; higher = more signal;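 further: huh7 hepatoma cells harbouring a luciferase neomycin HCV replicon reporter; luciferase luminescence as measure of HCV replicon replication; test concentration not given here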
# [3] = biological target: Left-right determination factor 2 (Homo sapiens) (UniProt O00292); experiment: small molecules binding LEFTY2 protein – biochemical, small-molecule microarray, 635 nm fluorescence scan, primary screen (AID 1110); conditions: higher = more signal
# Chain of Left-right determination factor 2 (Homo sapiens) (O00292 whole entry, looked up): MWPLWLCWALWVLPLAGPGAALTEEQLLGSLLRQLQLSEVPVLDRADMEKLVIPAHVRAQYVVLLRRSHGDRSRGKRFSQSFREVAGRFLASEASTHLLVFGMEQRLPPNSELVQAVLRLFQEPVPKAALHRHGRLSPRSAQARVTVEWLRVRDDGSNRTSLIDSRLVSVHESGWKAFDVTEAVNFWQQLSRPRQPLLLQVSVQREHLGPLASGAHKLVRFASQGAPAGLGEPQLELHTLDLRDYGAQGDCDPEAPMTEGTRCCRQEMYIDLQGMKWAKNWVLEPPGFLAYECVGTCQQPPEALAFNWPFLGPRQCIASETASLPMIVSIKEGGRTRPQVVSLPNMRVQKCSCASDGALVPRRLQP
# [4] = biological target: Calmodulin-1 (Homo sapiens) (UniProt P0DP23); experiment: small molecules binding calmodulin-1 with EGTA – biochemical, small-molecule microarray, Cy5-labelled CALM1, profiling panel (AID 1111); conditions: Cy5-CALM1 binding fluorescence, higher = more signal;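 further: labelled calmodulin applied in Tris saline Tween buffer holding calcium plus EGTA and DTT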
# [5] = biological target: Calmodulin-1 (Homo sapiens) (UniProt P0DP23); experiment: small molecules binding Ca-loaded calmodulin-1 – biochemical, small-molecule microarray, Cy5-labelled CALM1, plus calcium, artefact control for SMM control-protein annotation, profiling panel (AID 1112); conditions: Cy5-CALM1 binding fluorescence, higher = more signal;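 further: score merges spot fluorescence with signal to noise from triplicate slides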
# [6] = probe aWnt5a binding to arrayed compounds – biochemical, biotinylated probe, 635/667 nm fluorescence, primary screen (AID 1113); conditions: small-molecule microarray, higher = more signal;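 further: score merges 667 nm fluorescence intensity with signal-to-noise per printed feature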
# [7] = probe aShh binding to arrayed compounds – biochemical, biotinylated probe, 635/667 nm fluorescence, primary screen (AID 1114); conditions: small-molecule microarray, higher = more signal;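 further: probe is biotin-labelled aShh protein from a stem cell growth factor screen; measures binding of labelled protein to compounds printed on the slide; score merges feature fluorescence at 667 nm with signal-to-noise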
# [8] = probe aNog binding to arrayed compounds – biochemical, biotinylated probe, 635/667 nm fluorescence, primary screen (AID 1115); conditions: small-molecule microarray, higher = more signal;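 further: probe is biotinylated aNog protein used at 0.15 µg/mL for 1 h at 4 C; z-score combines 667 nm fluorescence of each spot with its signal to noise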
# [9] = biological target: Torsin-1A-interacting protein 1 (Homo sapiens) (UniProt Q5JTV8); experiment: compound microarray binding of lysate hLAP1 – cell lysate, small-molecule microarray, COS7 lysate, 635/667 nm fluorescence, primary screen (AID 1116); conditions: 635 nm fluorescence, higher = more signal
# Chain of Torsin-1A-interacting protein 1 (Homo sapiens) (Q5JTV8 whole entry, looked up): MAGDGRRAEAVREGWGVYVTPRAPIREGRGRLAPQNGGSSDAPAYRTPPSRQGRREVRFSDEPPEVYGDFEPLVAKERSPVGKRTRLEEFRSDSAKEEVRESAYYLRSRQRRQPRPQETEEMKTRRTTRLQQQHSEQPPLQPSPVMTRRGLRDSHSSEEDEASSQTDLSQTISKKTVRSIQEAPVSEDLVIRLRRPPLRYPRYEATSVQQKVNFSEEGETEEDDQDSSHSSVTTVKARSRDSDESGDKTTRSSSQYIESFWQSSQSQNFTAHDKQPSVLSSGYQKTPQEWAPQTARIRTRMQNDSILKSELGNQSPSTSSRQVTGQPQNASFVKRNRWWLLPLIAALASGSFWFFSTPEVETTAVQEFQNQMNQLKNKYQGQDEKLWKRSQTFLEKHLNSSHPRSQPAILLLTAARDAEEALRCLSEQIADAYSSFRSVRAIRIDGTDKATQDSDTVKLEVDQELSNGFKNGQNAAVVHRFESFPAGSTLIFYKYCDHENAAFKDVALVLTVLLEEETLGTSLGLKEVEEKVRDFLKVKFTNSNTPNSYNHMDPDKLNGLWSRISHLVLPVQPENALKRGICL
# [10] = biological target: Alpha-bungarotoxin (Bungarus multicinctus) (UniProt P60615); experiment: compounds binding labelled alpha-BTX control protein – biochemical, small-molecule microarray, Alexa647 label, 635/667 nm fluorescence, artefact control for SMM control protein annotation, profiling panel (AID 1117); conditions: alpha-BTX-A647 binding fluorescence, higher = more signal
# Chain of Alpha-bungarotoxin (Bungarus multicinctus) (P60615 whole entry, looked up): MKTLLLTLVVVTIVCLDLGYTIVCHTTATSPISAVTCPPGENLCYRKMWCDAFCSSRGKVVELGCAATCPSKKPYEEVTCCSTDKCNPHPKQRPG
Structure (SMILES),composite z-score [1],z-score [2],composite z-score [3],composite z-score [4],composite z-score [5],composite z-score [6],composite z-score [7],composite z-score [8],composite z-score [9],composite z-score [10]
C=CCOC(=O)[C@H]1[C@@H]2C(=O)O[C@@H](c3ccccc3)[C@@H](c3ccccc3)N2[C@@H](c2ccc(OCCOC(=O)[C@H]3C[C@H]4C(=O)N5CCC[C@H]5C(=O)N4[C@H]3c3cccc(OCCO)c3)cc2)[C@]12C(=O)Nc1ccc(I)cc12,1.43,-0.38,1.29,2,0.977,0.995,1.97,2.7,3.33,1.69
COC(=O)C1=C(C)N(Cc2ccccc2)[C@]23O[C@](C(=O)OC)(C(=O)N2[C@@H]1c1ccccc1)[C@H]1CCOC(=O)[C@H]13,0.0415,0.233,0.548,-0.348,-0.832,-0.0482,-0.0769,0.171,0.333,0.0003
CC(C)(C)OC(=O)CC[C@]1(C(N)=O)COC(c2ccc(OCCCO)cc2)=N1,0.0119,-0.518,-0.471,2.68,1.42,0.131,0.591,1.7,2.08,1.64
C[C@H]1CC[C@@H](C(=O)O)N[C@@H]1c1ccc(C#CCN(C)C)cc1,-1.64,0.848,0.793,-0.263,-0.51,-0.152,0.148,-0.126,0.109,0.783
C=C(/C(=C/C[C@@H](OC(=O)c1ccncc1)c1ccc(OCCO)cc1)c1cnc2ccccc2c1)C(C)C,0.901,-3.18,0.466,0.193,-0.583,-0.272,-0.0234,-0.302,2.75,1.26
CO[C@@H]1COC(=O)CC=C[C@@H](C)[C@@H]2C=C[C@H](O)[C@@H](COC(=O)CCC[C@H]1C)O2,-1.05,-1.96,1.31,-0.859,-1.7,-0.0721,0.211,-0.0755,0.962,-0.394
O=C(CS)NCCCCCNC(=O)[C@@H]1C[C@@H]2C(=O)N[C@@H](Cc3ccccc3)C(=O)N2[C@@H]1c1ccc(O)cc1,0.985,-0.374,0.514,0.283,-0.11,0.0004,0.149,-0.122,0.858,1.48
CC(CCN1CCCCc2nc(C)c(C)cc21)=NOC(C)CN1CCCCc2nc(C)c(C)cc21 (stereo not given),1.41,-2.95,1.45,0.447,-0.788,-0.096,-0.0709,-0.0762,0.201,1.23
CCCNC(=O)OC[C@H]1O[C@H](CCON=CC[C@@H]2C=C[C@H](OC(C)=O)[C@@H](COC(C)=O)O2)C=C[C@@H]1Oc1ccc(OC)cc1,0.791,0.0229,0.667,-0.625,-0.867,-0.0718,-0.442,-0.267,0.444,0.945
O=C(NN=C1C[C@@H](O)[C@@H](O)[C@@H]2[C@@H]3C(=O)N(c4cccc(Oc5ccccc5)c4)C(=O)[C@@H]3CC[C@H]12)OCc1ccccc1,-0.142,-0.597,0.0075,0.0088,-0.312,-0.0664,0.3,0.116,-0.0681,1.05
C[C@@H](c1ccccc1)N1C(=O)[C@H]2[C@H]3[C@H](O)C=CC(=O)[C@@H]3CC[C@H]2C1=O,-0.116,-1.73,0.657,0.0321,-0.442,-0.192,-0.34,-0.374,0.203,0.0013
C=CCNC(=O)[C@H]1[C@@H]2C(=O)O[C@@H](c3ccccc3)[C@@H](c3ccccc3)N2[C@@H](c2ccc(O)cc2)[C@]12C(=O)N(C(=O)OCCOC)c1ccc(C#CC3=CCCCC3)cc12,1.04,-0.812,0.879,1.64,0.566,0.523,1.92,2.64,2.09,1.79
CC(C)[C@@H](OCc1ccccc1)[C@H](C)C=NO[C@H](C)c1cn([C@H](CO)Cc2ccccc2)nn1,0.639,-2.09,0.521,-0.211,-0.669,-0.156,-0.0709,-0.216,0.113,0.263
COC(=O)[C@]1(CO)N=C(c2ccc(OCCCO)cc2)O[C@@H]1c1ccccc1N=[N+]=[N-],0.812,0.411,0.274,-0.323,-0.629,0.0189,-0.226,-0.215,1.6,-0.0978
O=C1C[C@@H](O)[C@@H](O)[C@@H]2[C@@H]3C(=O)N(C4CCCCC4)C(=O)[C@@H]3CC[C@H]12,0.717,-0.0951,0.456,-0.0292,-0.57,-0.114,-0.309,0.0051,0.473,-0.0214
C[C@@H]1CC[C@H]2C(=O)O[C@H](COc3ccc(C(C)(C)C)cc3)CN2[C@H]1c1ccc(Br)cc1,-0.387,0.0366,0.113,-0.11,0.347,0.721,-0.415,-0.514,-0.15,0.323
CC(C)[C@@H](OCc1ccccc1)[C@H](C)C=NOC[C@@H](C)[C@H](OCc1ccccc1)C(C)C,0.255,-0.534,0.885,0.148,-0.546,-0.101,-0.0685,-0.132,0.0528,0.312
CC(C)CON=C1[C@H]2CCn3c(=O)n(-c4ccccc4)c(=O)n3[C@H]2[C@H](O)[C@@H]2O[C@H]12,-0.626,-2.53,0.598,-0.148,-0.687,-0.291,-0.267,-0.269,0.14,0.0478

Structure (SMILES),composite z-score [1],z-score [2],composite z-score [3],composite z-score [4],composite z-score [5],composite z-score [6],composite z-score [7],composite z-score [8],composite z-score [9],composite z-score [10]
CC(CCC(=O)OC[C@H]1O[C@H](C#Cc2ccccc2)C=C[C@@H]1Oc1ccc(C)cc1)=NOC[C@@H](O)[C@H]1O[C@@H]2OC(C)(C)O[C@@H]2[C@H]1O,-0.263,-1.13,-0.15,-0.873,0.0923,-0.18,-0.439,-0.118,0.416,-0.469
O=C1[C@H]2[C@H]3[C@H](O)[C@H](O)CC(=NOCc4ccccc4)[C@H]3CC[C@H]2C(=O)N1c1ccc(F)cc1F,-0.642,0.473,0.349,-0.251,-0.349,-0.123,-0.339,-0.47,-0.273,-0.0546
CC(C)NC(=O)[C@@]1(c2ccc([N+](=O)[O-])cc2)CC(=O)N(CC23CC4CC(CC(C4)C2)C3)[C@@H]1c1ccc(CO)cc1I,1.36,-3.4,0.0161,0.613,0.273,-0.0107,0.0796,-0.41,0.981,0.442
COC(=O)C1=CCC(c2cccc(Cl)c2)O1 (stereo not given),0.387,-2.31,0.106,0.0588,-0.23,-0.0286,-0.291,0.287,0.0692,0.648
CCc1cc2c(nc1CC)CCN(CCC(C)=NOC(C)CN1CCCc3nc(C)c(C)cc31)C2 (stereo not given),1.13,-2.1,0.482,0.276,-0.544,0.245,1.38,0.774,0.849,1.21
CO[C@@H]1COC(=O)CC=C[C@@H](C)[C@@H]2C=C[C@@H](O)[C@@H](COC(=O)CC=C[C@H]1C)O2,-0.438,0.464,1.12,-1.24,-2.11,-0.252,0.0756,-0.444,-0.208,-0.114
CO[C@H]1COC(=O)CC=C[C@H](C)[C@@H](NS(=O)(=O)c2ccc(C)cc2)COC(=O)CC=C[C@@H]1C,0.0839,-1.72,0.694,-0.46,-0.521,-0.0738,-0.13,0.0613,0.37,-0.153
CCc1cc2c(nc1CC)CCN(CCC(C)=NO[C@@H](C)c1cc(-c3c(C)cc(C)cc3C)no1)C2,0.0525,-1.87,-0.368,0.0642,-0.363,-0.195,-0.0709,0.0014,0.0675,0.297
O[C@@H](Cc1ccccc1)[C@H]1C2C=CCCC(c3ccccc3)=C2CN1Cc1cccc(Cl)c1 (stereo not given in full),0.921,-2.27,0.286,-0.118,-0.264,-0.157,-0.0243,0.14,0.464,0.475
Cc1cc2c(nc1C)CCCN2CC(O)CN1CCN(C)CC1 (stereo not given),0.329,-0.162,0.625,-0.441,-0.482,0.212,0.116,-0.23,0.395,0.908
CC(C)=NOCc1ccc(-c2cc(-c3ccccc3)no2)cc1,-0.0501,-0.115,0.384,-0.555,-0.498,-0.0701,-0.214,-0.139,0.0444,-0.0299
CCCCc1nc2c(c3c1C[C@H](C)OC3)CN(CCC(C)C)CC2,1.23,-0.953,0.893,-0.0635,-0.747,-0.0704,-0.164,0.372,0.089,0.595
COCCOC(=O)N1C(=O)[C@@]2(c3cc(C#CCNC(N)=O)ccc31)[C@H](c1ccccc1OCCO)N1[C@H](c3ccccc3)[C@H](c3ccccc3)OC(=O)[C@H]1[C@@H]2C(=O)N1CCN(c2ncccn2)CC1,0.648,-0.672,0.377,0.821,0.749,0.0326,-0.108,-0.105,1.01,2.14
O=C1[C@H]2[C@H]3[C@H](O)[C@H](O)CC(=NO[C@@H]4O[C@H](CO)[C@@H](O)[C@H](O)[C@H]4O)[C@H]3CC[C@H]2C(=O)N1Cc1ccccc1,0.386,0.322,0.652,-0.058,-0.534,0.0044,-0.209,0.124,0.135,0.784
CC(=O)OC[C@H]1O[C@H](C#CCCCc2ccccc2)C=C[C@@H]1OC(C)=O,0.108,-2.99,0.615,-0.826,-0.794,-0.118,-0.0474,-0.493,0.298,0.155
COc1cccc([C@H]2Oc3ccc(OC)cc3C(=NO[C@H](C)c3cn([C@@H]4COC[C@H]4O)nn3)[C@@H]2O)c1,-0.632,-0.0869,-0.647,0.0409,-0.421,-0.184,-0.147,-0.36,-0.1,1.7
C[N+](C)(C)CCCCCCNC(=O)[C@@H]1C[C@@H]2C(=O)N3CCC[C@H]3C(=O)N2[C@@H]1c1cccc(OCCO)c1,1.34,1.41,0.385,0.233,-1.07,-0.197,0.905,-0.238,-0.24,-0.0576
